# Reference: PubChem BioAssay (NCATS)
# Where “and” joins values, the source holds several entries; their conditions need not be identical. Equal values may be shown once. Results filed as inconclusive are left out. Where a call stands in place of a potency, no number is given. Calls of active or inactive are those of the source. Calls come from the whole dose curve; as a rule, active = well fitted curve in the direction sought with a large enough effect; inconclusive = small, poorly fitted or top-dose-only effect, or another doubt; inactive = no such curve, though single readings can be large; an effect the other way counts as inactive or inconclusive.
# Columns and labels:
# TAB109 = test: qHTS profiling for inhibitors of Plasmodium falciparum proliferation (AID 504749); note: nearly all actives have a fitted effect of over 60% in size; settings: P. falciparum in erythrocytes, SYBR Green DNA, 72 h; series mostly up to 28.7 µM
# Procedure, shortened: (§1)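 Quantitative HTS: compounds pinned into medium, infected erythrocytes added (0.3% parasitemia, 2.5% hematocrit), 72 h culture at 37 C under 5% CO2. Saponin/Triton lysis with SYBR Green I, overnight RT, then fluorescence read.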
# W2 = test: as above; settings: P. falciparum in erythrocytes, SYBR Green DNA, 72 h; series mostly up to 28.7 µM
# Procedure, shortened: as §1
# CRL-7250 = normal cell line; test: Cytotoxic Profiling of Annotated Libraries Using Quantitative High-Throughput Screening (AID 1296008); settings: Five cell lines viability, CellTiter-Glo ATP luminescence, 48-72 h; max response: stronger effect = lower value; note: nearly all actives have a fitted effect of over 60% in size
# Procedure, shortened: (§2)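 Compounds were pin-transferred onto cells and incubated 48 or 72 hr at 37 degree Celsius, 95% humidity. CellTiter-Glo was added, plates sat 10 min at room temperature, then ATP-coupled luminescence was imaged as the viability read-out.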
# HaCat [1] = test: as above; settings: Five cell lines viability, CellTiter-Glo ATP luminescence, 48-72 h; max response: stronger effect = lower value
# Procedure, shortened: as §2
# KB-3-1 = test: as above; settings: Five cell lines viability, CellTiter-Glo ATP luminescence, 48-72 h; max response: stronger effect = lower value
# Procedure, shortened: as §2
# NIH3T3 [2] = test: as above; settings: Five cell lines viability, CellTiter-Glo ATP luminescence, 48-72 h; max response: stronger effect = lower value
# Procedure, shortened: as §2
# HACAT [3] = test: qHTS assay to identify novel small-molecules to repurpose for Merkel cell carcinoma treatment (AID 1296009); settings: MCC and control cell lines, CellTiter-Glo viability, 72 h; at 44.8 µM (top of the series) unless noted; note: nearly all actives have a fitted effect of over 60% in size
# Procedure, shortened: (§3)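 Viability readout: ATP luminescence (CellTiter-Glo) after 72 hr drug exposure at 37 degree celsius. Dose-response format was 8 points for NPC and 11 points for MIPE; data normalized to in-plate controls.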
# MCC-13 = test: as above; settings: MCC and control cell lines, CellTiter-Glo viability, 72 h; series mostly up to 46 µM
# Procedure, shortened: as §3
# MCC-26 = test: as above; settings: MCC and control cell lines, CellTiter-Glo viability, 72 h; series mostly up to 46 µM
# Procedure, shortened: as §3
# MKL-1 = test: as above; settings: MCC and control cell lines, CellTiter-Glo viability, 72 h; series mostly up to 46 µM
# Procedure, shortened: as §3
# MKL-2 = test: as above; settings: MCC and control cell lines, CellTiter-Glo viability, 72 h; series mostly up to 46 µM
# Procedure, shortened: as §3
# UISO = test: as above; settings: MCC and control cell lines, CellTiter-Glo viability, 72 h; series mostly up to 46 µM
# Procedure, shortened: as §3
# WaGa = test: as above; settings: MCC and control cell lines, CellTiter-Glo viability, 72 h; series mostly up to 46 µM
# Procedure, shortened: as §3
# C33A = test: Primary qHTS to identify gynecologic anti-cancer compounds using libraries of approved drugs and bioactive compounds (AID 1345084); settings: Gynecologic cancer cell panel viability, ATPlite luminescence, 48 h; series mostly up to 57.5 µM; note: nearly all actives have a fitted effect of over 55% in size
# Procedure, shortened: (§4)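 Luminescence from the ATPlite ATP-monitoring reagent indicates viable cell number; lower signal means cytotoxicity. Cells received compound 16 h after seeding and were exposed for 48 h across five concentrations.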
# CAOV3 = test: as above; settings: Gynecologic cancer cell panel viability, ATPlite luminescence, 48 h; series mostly up to 57.5 µM
# Procedure, shortened: as §4
# HEK293T = test: qHTS assay to identify novel small-molecules to repurpose for Merkel cell carcinoma treatment (AID 1296009); settings: MCC and control cell lines, CellTiter-Glo viability, 72 h; at 44.8 µM (top of the series) unless noted; note: nearly all actives have a fitted effect of over 60% in size
# Procedure, shortened: as §3
# NIH3T3 [4] = test: as above; settings: MCC and control cell lines, CellTiter-Glo viability, 72 h; at 44.8 µM (top of the series) unless noted
# Procedure, shortened: as §3
# TAB113 = test: qHTS profiling for inhibitors of Plasmodium falciparum proliferation (AID 504749); note: nearly all actives have a fitted effect of over 60% in size; settings: P. falciparum in erythrocytes, SYBR Green DNA, 72 h; series mostly up to 28.7 µM
# Procedure, shortened: as §1
# TAB165 = test: as above; settings: P. falciparum in erythrocytes, SYBR Green DNA, 72 h; series mostly up to 28.7 µM
# Procedure, shortened: as §1
# HEK293 = test: Cytotoxic Profiling of Annotated Libraries Using Quantitative High-Throughput Screening (AID 1296008); settings: Five cell lines viability, CellTiter-Glo ATP luminescence, 48-72 h; max response: stronger effect = lower value; note: nearly all actives have a fitted effect of over 60% in size
# Procedure, shortened: as §2
# Potency is the fitted concentration of half-maximal effect.
smiles,measurement,setting,value
NC(=O)N/N=C/c1ccc([N+](=O)[O-])o1,Potency,TAB109,12.6 µM (active)
same,Potency,W2,9.53 µM (active)
same,max response,CRL-7250,-6.15% (inactive)
same,max response,HaCat [1],-0.194% (inactive)
same,outcome,HaCat [1],inactive
same,max response,KB-3-1,-7.34% (inactive) and -25.8% (inactive)
same,max response,NIH3T3 [2],3.44% (inactive)
same,outcome,HACAT [3],inactive
same,Potency,MCC-13,inactive
same,Potency,MCC-26,inactive
same,Potency,MKL-1,24.3 µM (active)
same,Potency,MKL-2,15.4 µM (active)
same,Potency,UISO,inactive
same,Potency,WaGa,38.6 µM (active)
same,Potency,C33A,inactive
same,Potency,CAOV3,inactive
CCN(CC)C(C)CN1c2ccccc2Sc2ccccc21 (stereo not drawn),outcome,HEK293T,inactive
same,Potency,MCC-13,inactive
same,Potency,MCC-26,inactive
same,Potency,MKL-1,inactive
same,Potency,MKL-2,inactive
same,outcome,NIH3T3 [4],inactive
same,Potency,UISO,inactive
same,Potency,WaGa,inactive
same,Potency,C33A,inactive
same,Potency,CAOV3,inactive
CSc1ccc2c(c1)N(CCC1CCCCN1C)c1ccccc1S2 (stereo not drawn),Potency,TAB109,8.91 µM (active)
same,Potency,TAB113,10 µM (active)
same,Potency,TAB165,12.6 µM (active)
same,Potency,W2,6.75 µM (active)
same,max response,KB-3-1,-7.5% (inactive)
same,Potency,MCC-13,26.6 µM (active)
same,Potency,MKL-1,11.9 µM (active)
same,Potency,MKL-2,3.35 µM (active)
same,Potency,UISO,26.6 µM (active)
same,Potency,WaGa,23.7 µM (active)
OCc1cc(C(O)CNCCCCCCOCCCCc2ccccc2)ccc1O (stereo not drawn),Potency,TAB113,inactive
same,max response,CRL-7250,-15.6% (inactive)
same,max response,HaCat [1],2.23% (inactive)
same,max response,KB-3-1,-19.3% (inactive)
same,max response,NIH3T3 [2],-10.4% (inactive)
same,Potency,MCC-13,inactive
same,Potency,MCC-26,inactive
same,Potency,MKL-1,inactive
same,Potency,WaGa,inactive
same,Potency,C33A,inactive
same,Potency,CAOV3,22.4 µM (active)
CC1=C(/C=C/C(C)=C/C=C/C(C)=C/C(=O)O)C(C)(C)CCC1,Potency,TAB109,inactive
same,Potency,TAB113,inactive
same,Potency,TAB165,inactive
same,Potency,W2,inactive
same,max response,HaCat [1],-3.44% (inactive)
same,max response,KB-3-1,-14.5% (inactive)
same,max response,NIH3T3 [2],-0.598% (inactive)
same,Potency,MCC-13,inactive
same,Potency,MCC-26,inactive
same,Potency,UISO,inactive
same,Potency,C33A,inactive
same,Potency,CAOV3,inactive
CNCCCC1c2ccccc2C=Cc2ccccc21,Potency,TAB109,inactive
same,Potency,TAB113,inactive
same,Potency,W2,0.51 µM (active)
same,max response,HaCat [1],-1.18% (inactive)
same,max response,KB-3-1,6.95% (inactive)
same,Potency,MCC-13,inactive
same,Potency,MCC-26,inactive
same,Potency,MKL-2,21.1 µM (active)
same,Potency,UISO,inactive
same,Potency,C33A,inactive
CN1[C@@H]2CC(OC(=O)[C@H](CO)c3ccccc3)C[C@H]1[C@@H]1O[C@@H]12 (stereo partly drawn),outcome,HEK293T,inactive
same,Potency,MCC-13,inactive
same,Potency,MCC-26,inactive
same,Potency,MKL-1,inactive
same,Potency,C33A,inactive
CC(=O)c1ccc2c(c1)N(CCCN(C)C)c1ccccc1S2,Potency,TAB109,inactive
same,Potency,TAB113,inactive
same,Potency,TAB165,inactive
same,Potency,W2,1.02 µM (active)
same,max response,KB-3-1,-1.52% (inactive)
same,max response,NIH3T3 [2],1.48% (inactive)
same,Potency,MCC-13,inactive
same,Potency,MCC-26,inactive
same,Potency,MKL-1,inactive
same,Potency,UISO,inactive
same,Potency,WaGa,26.6 µM (active)
same,Potency,C33A,inactive
same,Potency,CAOV3,inactive
CC(=O)O[C@@]12CO[C@@H]1C[C@H](O)[C@@]1(C)C(=O)[C@H](O)C3=C(C)[C@@H](OC(=O)[C@H](O)[C@@H](NC(=O)OC(C)(C)C)c4ccccc4)C[C@@](O)([C@@H](OC(=O)c4ccccc4)[C@H]21)C3(C)C,Potency,HEK293,0.0021 µM (active)
same,Potency,KB-3-1,7.3 nM (active)
same,Potency,NIH3T3 [2],0.0084 µM (active)
same,Potency,MKL-2,inactive
same,Potency,C33A,inactive
NC1[C@H]2CN(c3nc4c(cc3F)c(=O)c(C(=O)O)cn4-c3ccc(F)cc3F)C[C@@H]12 (stereo partly drawn),Potency,HEK293,15 µM (active)
same,Potency,NIH3T3 [2],16.8 µM (active)
same,Potency,MCC-26,inactive
same,Potency,UISO,26.6 µM (active)
same,Potency,WaGa,21.1 µM (active)
CC(=O)Oc1c(C)c(C)c2c(c1C)CC[C@@](C)(CCC[C@H](C)CCC[C@H](C)CCCC(C)C)O2,Potency,C33A,inactive
